Results from PubChem BioAssay AID504834 (National Center for Advancing Translational Sciences (NCATS), 2011).
Screen size: about 320,000 compounds; about 22,000 (6.9%) were called active. A call without a number means that no potency is given here. Inconclusive results (about 27%) are left out. This is one part of a sample in which actives are shown more often than they occur. The call rests on the fitted dose curve; in most records, active means well fitted inhibition curve with a large enough effect; inconclusive means small, poorly fitted or top-dose-only effect, or another doubt; inactive means no such curve, though single readings can be large or run the other way.

test: Primary qHTS for delayed death inhibitors of the malarial parasite plastid, 96 hour incubation; settings: P. falciparum luciferase reporter growth; series mostly up to 28.7 µM
Method in brief: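 Infected RBCs, 2% Hct / 0.05% parasitemia final; luciferase-reporter P. falciparum; cpd 96 h, 37 C, 5% CO2; luciferase detection reagent; luminescence.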
Potency means the concentration at half of the fitted maximal effect.

| Compound | Potency |
| --- | --- |
| CCCCNC(=O)c1onc(CSc2cccc(OC)c2)c1C(=O)O | inactive |
| CC(C)c1csc(CN2CCC(CO)(Cc3ccccc3)CC2)n1 | inactive |
| Cc1ccc(NC(=S)N/N=C2/CCCc3c(C)cc(C)cc32)cc1 | inactive |
| CCCCCCOc1ccc(OC(=O)c2cccnc2)cc1 | inactive |
| O=C(COC(=O)c1cccs1)Nc1ccccc1Cl | inactive |
| N#CCCN(C(=O)COC(=O)C1CCN(c2ccc(C(F)(F)F)cn2)CC1)c1ccc(F)cc1 | inactive |
| O=C(NC1CCCC1)C1CC(=O)N(c2ccc(F)cc2)C1 (stereo not given) | inactive |
| Cc1nc(N)nc(SCc2ccc([N+](=O)[O-])cc2)c1N | inactive |
| OCC1(CCc2ccccc2)CCN(Cc2ccc3nsnc3c2)CC1 | 11.7 µM (active) |
| O=C(CSc1ccc(-c2ccccc2)nn1)NCC1CCCO1 (stereo not given) | inactive |
| Cc1cc(/C=N/Nc2ccc([N+](=O)[O-])cn2)c(C)n1-c1cccc(C(=O)O)c1 | inactive |
| COc1ccccc1NS(=O)(=O)c1ccc(C)c(C(=O)NCC(c2ccco2)N(C)C)c1 (stereo not given) | inactive |
| COc1ccc([C@H]2CC(=O)C=C(/C=C/c3ccc(Cl)cc3)C2)cc1 | inactive |
| Cc1ccn2c(c1)nc(=O)c1cc(S(=O)(=O)N3CCC(C)CC3)ccc12 | inactive |
| CC[C@@H](C)[C@H](NC(=O)CCc1c(C)c2cc3c4c(oc3c(C)c2oc1=O)CCCC4)C(=O)O | inactive |
| CC(Oc1ccccc1[N+](=O)[O-])C(=O)N/N=C/c1ccoc1 (stereo not given) | inactive |
| Cc1ccccc1N1CCN(S(=O)(=O)c2ccc3ccccc3c2)CC1 | inactive |
| O=Cc1cn(Cc2ccccc2)nc1-c1cccnc1 | inactive |
| CC(OC(=O)CNC(=O)c1ccc(Cl)c([N+](=O)[O-])c1)C(=O)NCc1ccco1 (stereo not given) | inactive |
| Cc1cccc([C@@H]2[C@@H]3C(=O)N(Cc4ccccc4)C(=O)[C@@H]3[C@]3(Cc4ccc(Cl)cc4)C(=O)N(c4cccc(Cl)c4)C(=O)N23)c1 | inactive |
| O=C(Nc1nnc(C2CC2)s1)c1ccccn1 | 10.4 µM (active) |
| Cc1noc(NS(=O)(=O)c2ccc(NC(=O)c3oc4ccc(F)cc4c3C)cc2)c1C | inactive |

| Compound | Potency |
| --- | --- |
| Cc1nn(C)c(Cl)c1CN1CCC(n2nccc2NC(=O)C2CCCC2)CC1 | inactive |
| NC(=O)c1sc2nc3c(c(-c4ccccc4)c2c1N)CCC3 | inactive |
| COc1ccc(F)cc1S(=O)(=O)NCC(c1ccc2c(c1)OCO2)N1CCN(C)CC1 (stereo not given) | inactive |
| O=C1C(=O)N(CCCO)C(c2ccccc2)/C1=C(\O)c1ccc(Br)cc1 (stereo not given) | inactive |
| COc1cc(CN2CCC(n3nccc3NC(=O)CCCc3ccccc3)CC2)ccc1O | inactive |
| COc1ccccc1CNS(=O)(=O)CC12CCC(CC1=O)C2(C)C (stereo not given) | inactive |
| CC(C)(C)OC(=O)NCCCCCC(=O)N/N=C/c1coc2ccccc2c1=O | inactive |
| C=CC[n+]1c(-c2ccc(C)cc2)csc1NNC(=O)Nc1ccccc1 | 7.38 µM (active) |
| CCc1ccc(C(=O)OCC(=O)Nc2cccc(S(=O)(=O)NC3=NCCCCC3)c2)cc1 | 10.4 µM (active) |
| CC1C(=O)N2CCCc3cc(S(=O)(=O)NCc4ccc(F)cc4)cc1c32 (stereo not given) | inactive |
| CCN(CC(=O)Nc1c(F)cccc1F)C(=O)CN1c2cccc3cccc(c23)S1(=O)=O | inactive |
| COc1ccc(C2C(C#N)=C(N)N(c3ncn[nH]3)C3=C2C(=O)CCC3)cc1 (stereo not given) | inactive |
| COc1ccccc1/C=C/C(=O)OCC(=O)NC1CCCCCC1 | inactive |
| CCOc1ccc(N(C)S(=O)(=O)c2cnc[nH]2)cc1 | inactive |
| Cc1nc2ccc(S(=O)(=O)N(C)CC(=O)NC(C)c3ccccc3)cc2s1 (stereo not given) | inactive |
| COc1ccc(OCCCC(=O)OC(C)C(=O)Nc2ccccc2[N+](=O)[O-])cc1 (stereo not given) | inactive |
| COC(=O)c1c(C)oc(C)c1S(=O)(=O)NCc1ccc(Cl)cc1 | inactive |
| Cc1ccccc1C(OCC(O)CN1CCCCC1CCO)c1ccccc1 (stereo not given) | inactive |
| O=C(O)c1ccccc1N=N/C(=N/Nc1cc(S(=O)(=O)O)ccc1O)c1ccccc1 | inactive |
| CCCN1CCn2c3c(c4cc(Br)ccc42)CCCC31 (stereo not given) | 1.85 µM (active) |
| CC(=O)N/C(=C\c1ccccc1)C(=O)OC(C)C(=O)N(C)c1ccccc1 (stereo not given) | inactive |
| Cc1nonc1C(=O)N/N=C/c1ccc(O)cc1 | 0.262 µM (active) |

| Compound | Potency |
| --- | --- |
| O=C(NCCc1ccccc1)C(=O)NCC1OCCN1S(=O)(=O)c1cccs1 (stereo not given) | inactive |
| NC(=O)NC(=O)C(OC(=O)CCNS(=O)(=O)c1ccccc1)c1ccccc1 (stereo not given) | inactive |
| CN1CCN(CC(=O)Nc2cccc([N+](=O)[O-])c2)CC1 | inactive |
| O=C(O)/C=C/c1cn(-c2ccccc2)nc1-c1cccs1 | inactive |
| Oc1cccc(C2c3[nH]c4ccccc4c3CCN2Cc2cnn(-c3ccccc3)c2)c1 (stereo not given) | inactive |
| CCOc1ccccc1C1CC(c2ccc(Cl)cc2)Nc2nc(N)nn21 (stereo not given) | 10.4 µM (active) |
| Cc1ccc(C(=O)NCC(=O)OCC(=O)NC2CCCCCCC2)cc1 | inactive |
| Cc1[nH]nc(-c2ccc(OCc3cnn(-c4ccccc4)c3)cc2O)c1Oc1ccc(Cl)cc1 | 13.1 µM (active) |
| CN(CC1CCCO1)S(=O)(=O)c1ccc(C(=O)Nc2ccc(F)cc2)cc1 (stereo not given) | inactive |
| COc1cccc2cc(C(=O)N3CCN(C(=O)c4ccccc4)CC3)c(=O)oc12 | inactive |
| NS(=O)(=O)c1ccc2nc(NC(=O)CS(=O)(=O)c3ccc(F)cc3)sc2c1 | inactive |
| CC(C)(C)SCCSC1=CC(=O)CC(c2ccccc2)C1 (stereo not given) | inactive |
| O=C(NNS(=O)(=O)c1ccccc1C(F)(F)F)c1cc2ncc(C(F)(F)F)cc2s1 | inactive |
| COc1ccc(NC(=S)N2CCCC(CO)C2)c(OC)c1 (stereo not given) | inactive |
| COc1ccc(CCNC(=O)c2cnc(Cl)c(Cl)c2)cc1 | inactive |
| CC1Cc2ccccc2N1S(=O)(=O)c1cccc(C(=O)NCC(c2ccco2)N2CCCC2)c1 (stereo not given) | 1.85 µM (active) |
| O=C(O)C1CCCN1C1=NS(=O)(=O)c2ccccc21 (stereo not given) | inactive |
| c1ccc(-c2cc3c(NCC4COc5ccccc5O4)ncnc3s2)cc1 (stereo not given) | 10.4 µM (active) |
| CCOc1ccc(C(C)=O)cc1COC(=O)CNC(=O)c1cccs1 | inactive |
| CCCCOc1ccc(CSC(=N)N)cc1[N+](=O)[O-] | 2.33 µM (active) |
| Cc1ccc(NC(=O)NC(=O)c2ccccc2)cc1F | inactive |
